Inhibition data for 16 molecules are collected here from PubChem BioAssay.

SMILES strings stand for the structures. Values without a mark were called inactive. Activity calls are given as the source filed them. Rule as the data show it, unless noted: active = inhibition above about 42%; inactive = the rest.

The target in assay [1] is Nuclear receptor coactivator 3 (Homo sapiens) (UniProt Q9Y6Q9). The assay is described as follows: NCOA3 GAL4-fusion reporter inhibition – cell-based, luminescence, quadruplicate, confirmation (AID 588792;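 active = mean inhibition over 43.08%, the solvent-only control mean plus 3 SD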;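 also: 0% = DMSO treated cells and 100% = gossypol at 36 µM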). The following applies: HEK293 GAL4-SRC3 luciferase reporter, at 3.6 µM, active compounds read high. For orientation: In a reporter assay the amount or activity of a reporter protein is the signal.
Sequence of Nuclear receptor coactivator 3 (Homo sapiens) (Q9Y6Q9 whole entry, looked up, the tested form may be a part): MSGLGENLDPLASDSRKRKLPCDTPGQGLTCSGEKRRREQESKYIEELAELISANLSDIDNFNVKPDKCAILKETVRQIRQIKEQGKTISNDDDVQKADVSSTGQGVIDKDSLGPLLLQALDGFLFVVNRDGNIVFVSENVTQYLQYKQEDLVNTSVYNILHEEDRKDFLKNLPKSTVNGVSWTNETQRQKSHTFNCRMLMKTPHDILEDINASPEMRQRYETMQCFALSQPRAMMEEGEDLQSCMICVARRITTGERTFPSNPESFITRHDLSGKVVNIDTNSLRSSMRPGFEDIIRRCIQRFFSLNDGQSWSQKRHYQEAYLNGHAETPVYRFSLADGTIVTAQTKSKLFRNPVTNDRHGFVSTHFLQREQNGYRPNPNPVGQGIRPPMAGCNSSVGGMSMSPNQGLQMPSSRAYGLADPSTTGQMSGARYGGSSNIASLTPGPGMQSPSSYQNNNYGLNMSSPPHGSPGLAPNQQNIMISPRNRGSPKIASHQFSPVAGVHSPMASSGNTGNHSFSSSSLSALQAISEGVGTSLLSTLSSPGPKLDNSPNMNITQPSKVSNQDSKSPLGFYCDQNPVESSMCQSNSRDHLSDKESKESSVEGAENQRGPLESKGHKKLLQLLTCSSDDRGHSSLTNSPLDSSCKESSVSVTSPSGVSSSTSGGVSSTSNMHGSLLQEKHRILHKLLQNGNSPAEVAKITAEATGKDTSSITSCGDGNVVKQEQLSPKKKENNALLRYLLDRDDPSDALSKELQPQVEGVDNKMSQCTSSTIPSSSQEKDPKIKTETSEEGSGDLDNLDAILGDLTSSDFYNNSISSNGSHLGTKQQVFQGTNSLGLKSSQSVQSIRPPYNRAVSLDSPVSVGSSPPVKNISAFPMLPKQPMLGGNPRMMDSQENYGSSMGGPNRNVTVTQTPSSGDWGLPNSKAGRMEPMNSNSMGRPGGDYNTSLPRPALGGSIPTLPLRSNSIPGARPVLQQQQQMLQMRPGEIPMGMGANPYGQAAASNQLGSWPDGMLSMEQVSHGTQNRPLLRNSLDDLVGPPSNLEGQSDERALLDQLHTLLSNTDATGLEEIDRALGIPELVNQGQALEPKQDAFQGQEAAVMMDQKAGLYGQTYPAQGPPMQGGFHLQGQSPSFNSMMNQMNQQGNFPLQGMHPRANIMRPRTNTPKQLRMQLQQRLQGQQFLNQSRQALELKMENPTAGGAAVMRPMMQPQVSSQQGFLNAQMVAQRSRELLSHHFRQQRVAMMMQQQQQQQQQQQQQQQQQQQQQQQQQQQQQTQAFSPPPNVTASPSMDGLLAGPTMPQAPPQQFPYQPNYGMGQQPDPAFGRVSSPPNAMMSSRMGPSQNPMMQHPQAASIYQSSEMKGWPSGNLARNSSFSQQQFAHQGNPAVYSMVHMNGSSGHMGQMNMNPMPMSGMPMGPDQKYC

Assay [2] relates to transactivating tegument protein VP16 (Human herpesvirus 1), Gal4-VP16 luciferase reporter. The assay is described as follows: repression of VP16-driven luciferase reporter – cell-based, luminescence, high throughput, counter-screen for SRC3 inhibitor project (AID 588794; in the data active = inhibition above about 30%). The following applies: mammalian cells, at 3.6 µM, active compounds read high.
In assay [3] the target is Nuclear receptor coactivator 1 (Homo sapiens) (UniProt Q15788). The assay is described as follows: NCOA1 GAL4-fusion reporter inhibition – cell-based, luminescence, quadruplicate, confirmation (AID 588820;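 active = mean inhibition above 46.68%, the untreated control wells mean plus 3 SD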;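 also: 0% = DMSO wells and 100% = gossypol 36 µM treated wells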). The following applies: HEK293 GAL4-SRC1 luciferase reporter, at 3.6 µM, active compounds read high.
Sequence of Nuclear receptor coactivator 1 (Homo sapiens) (Q15788 whole entry, looked up, the tested form may be a part): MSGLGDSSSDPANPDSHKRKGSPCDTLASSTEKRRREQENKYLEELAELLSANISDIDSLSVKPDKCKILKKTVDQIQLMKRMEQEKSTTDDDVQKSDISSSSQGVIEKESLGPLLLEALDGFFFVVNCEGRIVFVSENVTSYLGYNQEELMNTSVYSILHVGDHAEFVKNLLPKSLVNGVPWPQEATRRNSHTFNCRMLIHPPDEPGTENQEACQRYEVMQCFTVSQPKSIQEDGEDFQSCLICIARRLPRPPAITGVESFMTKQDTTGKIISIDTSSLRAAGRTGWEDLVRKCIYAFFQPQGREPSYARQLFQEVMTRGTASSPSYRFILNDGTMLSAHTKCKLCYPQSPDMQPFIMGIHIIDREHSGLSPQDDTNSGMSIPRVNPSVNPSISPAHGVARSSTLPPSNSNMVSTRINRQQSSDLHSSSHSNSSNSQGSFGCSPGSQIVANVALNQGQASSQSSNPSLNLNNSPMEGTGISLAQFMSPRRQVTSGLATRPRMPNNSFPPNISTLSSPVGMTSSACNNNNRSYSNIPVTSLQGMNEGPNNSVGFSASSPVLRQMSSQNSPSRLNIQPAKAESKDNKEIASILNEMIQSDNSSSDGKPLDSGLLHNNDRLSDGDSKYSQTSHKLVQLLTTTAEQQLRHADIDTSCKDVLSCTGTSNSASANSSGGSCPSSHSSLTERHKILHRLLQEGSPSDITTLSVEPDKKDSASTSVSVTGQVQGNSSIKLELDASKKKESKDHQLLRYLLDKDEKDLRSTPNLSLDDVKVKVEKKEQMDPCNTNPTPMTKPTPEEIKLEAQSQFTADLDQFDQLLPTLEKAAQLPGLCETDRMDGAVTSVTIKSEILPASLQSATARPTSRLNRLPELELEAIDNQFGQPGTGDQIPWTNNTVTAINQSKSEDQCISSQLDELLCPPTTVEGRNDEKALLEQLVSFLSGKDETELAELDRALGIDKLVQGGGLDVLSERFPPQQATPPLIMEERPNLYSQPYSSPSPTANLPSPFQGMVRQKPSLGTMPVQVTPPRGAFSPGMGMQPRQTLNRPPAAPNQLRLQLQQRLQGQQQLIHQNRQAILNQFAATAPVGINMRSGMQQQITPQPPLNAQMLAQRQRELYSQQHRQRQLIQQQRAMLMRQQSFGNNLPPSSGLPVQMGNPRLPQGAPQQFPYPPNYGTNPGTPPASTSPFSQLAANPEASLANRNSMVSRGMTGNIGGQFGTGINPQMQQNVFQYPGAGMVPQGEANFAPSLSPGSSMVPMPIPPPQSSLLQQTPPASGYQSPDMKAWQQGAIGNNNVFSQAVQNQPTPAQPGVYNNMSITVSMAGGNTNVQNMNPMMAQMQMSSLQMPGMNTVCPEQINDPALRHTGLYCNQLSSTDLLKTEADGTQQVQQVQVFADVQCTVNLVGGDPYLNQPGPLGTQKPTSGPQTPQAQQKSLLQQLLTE
Assay [4] is described as follows: repression of VP16-driven luciferase reporter – cell-based, luminescence, high throughput, counter-screen for SRC1 inhibitor project (AID 588824; in the data active = inhibition above about 25%). The following applies: cell-based VP16 transactivation luciferase luminescence; at 3.6 µM; active compounds read high.
Assay [5] is described as follows: StAR promoter reporter inhibitors, counter-screen for LRH-1 inverse agonist project, cell-based, luminescence, high throughput (AID 651611; in the data active = inhibition above about 28%). The following applies: StAR promoter luciferase reporter counterscreen, at 3.6 µM, active compounds read high. Background: Counterscreens check selectivity or assay interference.
Assay [6] concerns the target Nuclear receptor subfamily 5 group A member 2 (Homo sapiens) (UniProt O00482). The assay can be described thus: NR5A2 activity suppression in reporter cells – cell-based, luminescence, confirmation (AID 651613).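 Also: HEK293T cells co-transfected with LRH-1 and StAR promoter luciferase reporter; 0% = vehicle wells and 100% = parental cells lacking receptor.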 Particulars: cell-based LRH-1 luciferase reporter, inverse agonism; at 3.6 µM; active compounds read high.
Assay [7] deals with Steroidogenic factor 1 (Homo sapiens) (UniProt Q13285). The assay is described as follows: inverse agonism at SF1 nuclear receptor – cell-based, luminescence, high throughput, counter-screen for LRH-1 inverse agonist project (AID 651614; in the data active = inhibition above about 44%;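 also: cells cotransfected with StAR promoter reporter and SF1 expression vector; 0% = vehicle on cells with receptor and 100% = vehicle on cells lacking receptor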). The following applies: cell-based SF1 luciferase reporter, at 3.6 µM, active compounds read high.
Sequence of Steroidogenic factor 1 (Homo sapiens) (Q13285 whole entry, looked up, the tested form may be a part): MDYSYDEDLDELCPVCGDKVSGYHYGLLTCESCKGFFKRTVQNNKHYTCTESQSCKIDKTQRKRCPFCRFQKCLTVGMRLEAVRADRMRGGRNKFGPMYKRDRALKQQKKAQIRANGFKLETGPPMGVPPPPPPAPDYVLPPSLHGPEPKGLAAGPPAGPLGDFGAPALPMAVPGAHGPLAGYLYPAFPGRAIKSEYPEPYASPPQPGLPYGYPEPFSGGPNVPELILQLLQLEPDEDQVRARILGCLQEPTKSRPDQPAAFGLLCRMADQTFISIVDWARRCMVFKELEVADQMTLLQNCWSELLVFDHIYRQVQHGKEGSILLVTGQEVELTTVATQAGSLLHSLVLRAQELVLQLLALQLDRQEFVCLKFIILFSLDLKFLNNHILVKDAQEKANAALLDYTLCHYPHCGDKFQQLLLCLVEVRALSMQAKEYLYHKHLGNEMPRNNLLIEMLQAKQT
Assay [8] in a line: compounds suppressing VP16-driven luciferase signal – cell-based, luminescence, high throughput, counter-screen for LRH-1 inverse agonist project (AID 651615; in the data active = inhibition above about 33%). The following applies: Gal4-VP16 luciferase reporter cells, at 3.6 µM, active compounds read high.

Sequence of Nuclear receptor subfamily 5 group A member 2 (Homo sapiens) (O00482 whole entry, looked up): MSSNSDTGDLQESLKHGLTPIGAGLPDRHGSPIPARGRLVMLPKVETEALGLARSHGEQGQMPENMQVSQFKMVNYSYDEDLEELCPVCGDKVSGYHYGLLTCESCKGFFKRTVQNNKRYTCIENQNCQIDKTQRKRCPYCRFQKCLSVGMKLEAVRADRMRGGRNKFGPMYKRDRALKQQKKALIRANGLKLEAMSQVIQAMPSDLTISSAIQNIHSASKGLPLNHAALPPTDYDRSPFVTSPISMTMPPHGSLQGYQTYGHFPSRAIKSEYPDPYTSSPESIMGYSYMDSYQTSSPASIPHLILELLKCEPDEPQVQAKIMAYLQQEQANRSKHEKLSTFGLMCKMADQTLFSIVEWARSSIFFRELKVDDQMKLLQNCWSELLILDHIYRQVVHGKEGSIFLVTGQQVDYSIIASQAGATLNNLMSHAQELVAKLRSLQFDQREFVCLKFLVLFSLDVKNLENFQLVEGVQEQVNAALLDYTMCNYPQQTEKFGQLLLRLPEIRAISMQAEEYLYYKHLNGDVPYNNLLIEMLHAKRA

Broadly, the inhibition is the drop in the measured response relative to a control, in per cent. On to `Cn1c(=O)c2cc(NC(=O)CCc3ccc(O)cc3)ccc2n1Cc1cccc(C(F)(F)F)c1`, for which the inhibition is 34.4% in assay [1]; 64.2% (active) in assay [2]; 38.7% in assay [3]; 66% (active) in assay [4]; 63.3% (active) in assay [5]; 80% (active) in assay [6]. Besides, the inhibition was 80.1% (active) in assay [7] and 76.9% (active) in assay [8].

On to `Cc1onc(-c2ccccc2)c1C(=O)NC(=S)NNC(=O)c1ccc(O)cc1O`, for which the inhibition in assay [1] was 55.7% (active); in assay [2], 75.7% (active); in assay [3] it was 69.8% (active); in assay [4], 80.5% (active); in assay [5], 62.8% (active); in assay [6] it was 95.8% (active). In addition, the inhibition in assay [7] is 85.6% (active); in assay [8], 83.5% (active).

For the molecule `c1ccc(-c2nnc(-c3ccccn3)nc2NC2CCCCC2)cc1`, the inhibition in assay [1] is 70.2% (active); in assay [2], 14.8%; in assay [3], 49.1% (active); in assay [4] it was 18.8%; in assay [5] it was 82.6% (active); in assay [6] it was 88.9% (active). Moreover, the figures for the inhibition in assay [7] and in assay [8] were 74.7% (active) and 45.4% (active), respectively.

Consider `O=C(Nc1ccc(N2CCN(C(=O)c3ccccc3)CC2)cc1)c1ccc2c(c1)OCO2`, for which the inhibition in assay [1] is 36.9%; in assay [2], 66.7% (active); in assay [3], 37.4%; in assay [4], 57.1% (active); in assay [5], 50.2% (active); in assay [6], 64% (active). The inhibition is 73.8% (active) in assay [7] and 70.5% (active) in assay [8].

For the molecule `CCCc1nc2c(=O)n(C)c(=O)nc-2n(C)n1`, the inhibition was 70.5% (active) in assay [1]; 66.6% (active) in assay [2]; 18.4% in assay [3]; 64% (active) in assay [4]; 56.5% (active) in assay [5]; 68.8% (active) in assay [6]. Also, the figures for the inhibition in assay [7] and in assay [8] were 72.8% (active) and 73.5% (active), respectively.

Take `CCN(CC)CCCNc1nc2ccccc2c2[nH]c3ccc(OC)cc3c12`: the inhibition in assay [1] was -19.2%; in assay [2], 49% (active); in assay [3], -3.04%; in assay [4] it was 48.8% (active); in assay [5], 30.1% (active); in assay [6], 44.4% (active). The inhibition was 60.5% (active) in assay [7] and 71.7% (active) in assay [8].

For `COc1ccc(C(=O)Nc2cnn(Cc3ccc(Cl)cc3)c2)cc1OC`, the inhibition in assay [1] was 26.3%; in assay [2] it was 52.7% (active); in assay [3], 23.3%; in assay [4], 51% (active); in assay [5], 45% (active); in assay [6], 51.8% (active). In addition, the inhibition in assay [7] is 64% (active); in assay [8], 63.1% (active).

Take `N#Cc1cc2c(nc1SCC(=O)N1CCOCC1)CCCCC2`: the inhibition in assay [1] is 21.1%; in assay [2], 21.5%; in assay [3], -34.5%; in assay [4], -17.9%; in assay [5] it was -55%; in assay [6] it was -116%. For the same molecule, the inhibition in assay [7] is -87.7%; in assay [8], -62.9%.

Consider `CCCCC(=O)NC(c1ccccc1Cl)c1ccc2cccnc2c1O` (stereo not drawn), for which the inhibition in assay [1] was 26.3%; in assay [2] it was 32.7% (active); in assay [3], 41%; in assay [4], 50.9% (active); in assay [5] it was 74.1% (active); in assay [6], 76.5% (active). Besides, the inhibition in assay [7] is 80.8% (active); in assay [8], 74.4% (active).

Take `Cc1cc(C)cc(NS(=O)(=O)c2ccc3c(c2)c(=O)n(C)c(=O)n3C)c1`: the inhibition was 55.2% (active) in assay [1]; 36.5% (active) in assay [2]; 57.1% (active) in assay [3]; 38% (active) in assay [4]; 36.2% (active) in assay [5]; 54.4% (active) in assay [6]. Further, the inhibition is 41.3% in assay [7] and 56.9% (active) in assay [8].

Turning to `Cc1cc(C(C)(C)C)cc(C)c1C[n+]1ccc2ccccc2c1`, the inhibition in assay [1] is 41.4%; in assay [2] it was 59.3% (active); in assay [3], 11.7%; in assay [4], 53.3% (active); in assay [5] it was 30.7% (active); in assay [6], 99.2% (active). For the same molecule, the inhibition in assay [7] is 69.1% (active); in assay [8], 72.7% (active).

As for `Cn1nccc1C(=O)N/N=C/c1c(O)ccc2ccccc12`, the inhibition in assay [1] is 73.9% (active); in assay [2] it was 74.6% (active); in assay [3], 72% (active); in assay [4] it was 71% (active); in assay [5] it was 82.4% (active); in assay [6], 101% (active). Besides, the inhibition in assay [7] was 86.2% (active); in assay [8], 71.1% (active).

In the case of `CN(C)CC1CCC/C(=C\c2ccc(OC(=O)c3ccc(Cl)cc3)cc2)C1=O` (stereo not drawn), the inhibition in assay [1] was 50.4% (active); in assay [2] it was 60.2% (active); in assay [3] it was 29.9%; in assay [4], 58.1% (active); in assay [5], 70.8% (active); in assay [6], 89.9% (active). The inhibition in assay [7] was 76.4% (active); in assay [8], 69.3% (active).

For the molecule `Nc1ccc(S(=O)(=O)NNC(=O)C(=O)NNc2ccccc2)cc1`, the inhibition in assay [1] was 12.2%; in assay [2], 8.16%; in assay [3], -15.5%; in assay [4], 18.5%; in assay [5], 5.29%; in assay [6], 18.9%. In addition, the inhibition was 17.6% in assay [7] and 39.2% (active) in assay [8].

Regarding `Cc1cccc(NC(=O)c2cc(Cl)ccc2[N+](=O)[O-])c1`, the inhibition in assay [1] was 42.4%; in assay [2], 27%; in assay [3] it was 17.7%; in assay [4], 51.4% (active); in assay [5] it was 44.3% (active); in assay [6], 51% (active). Moreover, the inhibition in assay [7] is 58.4% (active); in assay [8], 33.2% (active).

Take `N=c1c2c(n(Cc3ccc(Br)cc3)c3c1CCC3)CCCC2`: the inhibition is 51.3% (active) in assay [1]; 67.7% (active) in assay [2]; 45.7% in assay [3]; 70.5% (active) in assay [4]; 60.2% (active) in assay [5]; 111% (active) in assay [6]. The inhibition was 86.3% (active) in assay [7] and 89.9% (active) in assay [8].
